Consider 16 compounds from PubChem BioAssay.

SMILES strings stand for the structures. Calls of active or inactive are those of the source.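 The calls were made as follows: active = viability increase at or above a cutoff of the median across tested compounds plus 3 SD (cut at about 8.5% in these data, passing the limit was not always enough); inconclusive = some gains above the cutoff, reason not given; inactive = the rest.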

The experiment can be described thus: doxorubicin toxicity protection in MRP-1 cells – H69AR cells, CellTiter-Glo, duplicate, MRP-1 activator project, pilot screen (AID 807).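 Also: compound pretreatment 18-22 h then 72 h combined with doxorubicin; 0% = doxorubicin alone and 100% = vehicle without doxorubicin.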 As to conditions: H69AR viability with doxorubicin, CellTiter-Glo luminescence; at 10 µM; hits give high values. A general note: Cellular ATP, detected with luciferase, serves as a proxy for viable cell number.
With `COc1cc(OC)c(NC2c3ccccc3C(=O)N2c2cc(C)ccn2)cc1Cl` (stereo unspecified), the viability increase was 0.48% (inactive).
Under `CC(=O)Nc1ccc(NC(=O)CSc2nccn2Cc2ccccc2)cc1` stands -1.64% (inactive); under `CCn1c(C(=O)NC(C)c2ccc3c(c2)OCCO3)cc2sccc21` (stereo unspecified), -0.14% (inactive).
Under `Cn1c(Cn2c(=O)sc3ccccc32)nnc1SCC(=O)N1CCCC1` stands 0.61% (inactive); under `CN1CCc2c(sc3c2C(=O)NC(c2ccc(-c4cccc(Cl)c4)o2)N3)C1` (stereo unspecified), -1.49% (inactive).
As to `NC(=O)C1CCN(CCCNC2CC(=O)N(Cc3ccc(N4CCCC4=O)cc3)C2=O)CC1` (stereo unspecified), the viability increase is -0.01% (inactive).
The same measure for `O=C(NCCN1CCOCC1)c1ccc2c(c1)N(Cc1ccccc1)CCS2`: -2.25% (inactive); for `COc1ccc(C2C(C(=O)N3CCN(c4ccccc4)CC3)c3ccccc3C(=O)N2C)cc1OC` (stereo unspecified): -1.19% (inactive); for `CC(=O)Nc1ccc(S(=O)(=O)N2CCN(c3cc(C)ccc3C)CC2)cc1`: -0.32% (inactive).
Under `COc1ccccc1NC(=O)CSc1ncn[nH]1` stands 1.06% (inactive).
Take `Cc1ccc(/C=N/n2c(C)nnc2C)cc1`: the viability increase is -1.74% (inactive).
In the case of `C=CCSC1=C(C#N)C(c2ccc(C(C)C)cc2)CC(=O)N1` (stereo unspecified), the viability increase is -1.41% (inactive).
As to `COc1ccccc1NC(=O)C1=C(C)Nc2nnnn2C1c1cccc(C)c1` (stereo unspecified), the viability increase is -5.73% (inactive).
In the case of `CC(C)N1C(=O)CCC1C(=O)N1CCN(c2ccccn2)CC1` (stereo unspecified), the viability increase was 0.54% (inactive).
Take `Cc1ccc(Cl)cc1N1CCN(C(=O)C2CCC(=O)N2C(C)C)CC1` (stereo unspecified): the viability increase is 2.45% (inactive).
As to `COc1ccc(Cl)cc1S(=O)(=O)n1ccnc1C(C)C`, the viability increase is -2.46% (inactive).
